High-throughput results (PubChem)
SMN2 splice up: increases expression of the SMN2 splice variant | HEK293 SMN2-luciferase splicing reporter, luminescence, 30-36 h | AID 1458 | Potency, µM (titrated, usually from 46.1 µM), inactives show top-dose activity change, positive = activation, actives largely listed as activators | actives 2.8% (n = 210,000); further: % of control where 0% means no effect; nearly all actives have a fitted effect of over 55% in size
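qHTS luciferase splicing reporter: luminescence rises when SMN2 exon 7 is included in transfected HEK293 cells. Compound exposure lasted 30-36 h at 37C, with 4.5 mM final sodium butyrate as control, followed by a ONE-Glo read.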
ELG1 DNA repair: ELG1-dependent DNA repair inhibition. HEK293T ELG1-luciferase reporter, luminescence, 16 h; DNA damage induced by 5-fluorouridine. Potency, µM (series often up to 46.1 µM), without a hit: at the highest dose activity change, negative = inhibition, actives largely listed as inhibitors. actives 2.3% (n = 330,000). AID 504467; further: on the % scale 0 is the no-effect control and ±100 the full control effect; nearly all actives have a fitted effect of over 55% in size
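Cells (2,000 per well) received 5-fluorouridine plus test compound or DMSO and were incubated 16 hr at 37 °C, 5% CO2. Luciferase activity was read by luminescence 30 min after ONE-Glo addition; signal suppression marked inhibition of damage-induced ELG1 function.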
NPC1 promoter act: activates the NPC1 promoter; Huh7 NPC1 promoter luciferase reporter, 24 h; Potency, µM (highest dose often 9.22 µM), inactives show at the highest dose activation, usual class: activators; actives 2.4% (n = 320,000); AID 485313; further: % of control where 0% means no effect; nearly all actives have a fitted effect of over 60% in size
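Stable NPC1-promoter luciferase Huh7 line; cpd (DMSO) 24 h, 37 °C, 5% CO2; Amplite luciferase reagent 10 min RT; luminescence readout. qHTS format.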
FLuc modulator: inhibits or activates purified firefly luciferase, miR-21 counter-screen; AID 588342; P08659; actives 6.9% (n = 360,000); Potency, µM (titrated, usually from 57.5 µM), inactives show at the top dose activity change, negative = inhibition, most hits filed as inhibitors; purified FLuc, Km substrates, luminescence inhibition;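 further: plate controls were vehicle for no effect and reference inhibitor for full effect; nearly all actives have a fitted effect of over 55% in size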
Target sequence (P08659 whole entry, looked up): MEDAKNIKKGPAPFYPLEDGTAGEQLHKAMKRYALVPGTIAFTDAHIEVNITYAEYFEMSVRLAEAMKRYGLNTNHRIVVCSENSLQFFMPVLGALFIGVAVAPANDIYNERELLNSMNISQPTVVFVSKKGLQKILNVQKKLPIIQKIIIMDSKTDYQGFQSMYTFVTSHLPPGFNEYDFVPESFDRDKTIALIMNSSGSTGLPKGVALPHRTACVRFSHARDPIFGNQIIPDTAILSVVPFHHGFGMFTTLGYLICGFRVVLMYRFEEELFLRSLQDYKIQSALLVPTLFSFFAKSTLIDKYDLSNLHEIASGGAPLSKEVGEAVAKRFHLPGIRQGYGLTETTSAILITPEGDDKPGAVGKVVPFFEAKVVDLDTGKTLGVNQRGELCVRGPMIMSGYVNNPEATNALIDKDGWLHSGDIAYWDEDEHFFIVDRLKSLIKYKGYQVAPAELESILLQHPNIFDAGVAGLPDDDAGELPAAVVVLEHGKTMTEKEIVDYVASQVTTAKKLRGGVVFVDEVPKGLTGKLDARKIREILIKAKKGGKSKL
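Purified P. pyralis luciferase (10nM final) with 10uM D-luciferin and 10uM ATP (Km levels) in 50mM Tris acetate pH 7.5, 10mM Mg acetate, 0.01% Tween-20, 0.05% BSA; qHTS 6-point titration, ~60 µM downward; luminescence read.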
ELG1 genotox: inducers of genotoxicity in HEK293T ELG1-luciferase cells; HEK293T ELG1-luciferase reporter, luminescence, 16 h; Potency, µM (doses to about 46 µM), for the others: at the highest dose activity change, positive = activation, most hits filed as activators; actives 1.3% (n = 330,000); further: % of control where 0% means no effect; nearly all actives have a fitted effect of over 60% in size
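Screening used a luciferase reporter fused to human ELG1 in HEK293T cells. Luminescence was read on a CCD plate imager after 16 hr exposure and 30 min ONE-Glo incubation.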
Rab9 promoter act: activators of Rab9 promoter; Huh7 Rab9 promoter-luciferase reporter, luminescence, 24 h; Potency, µM (top dose mostly 9.22 µM), for the others: at the highest dose activation, negative = inhibition, actives largely listed as activators; actives 2.8% (n = 320,000); AID 485297; further: % of control where 0% means no effect; nearly all actives have a fitted effect of over 60% in size
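Cells were plated at 1500 per well in reduced-serum medium with 10% FBS and left 2 h. Compound in DMSO was then added for 24 h at 37 °C. Reporter signal was read by luminescence after 10 min with luciferase detection reagent.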
Starred values were filed as active, the others as inactive; ? = inconclusive; . = not tested or not shown; [ ] = dose if it differs, or a comment. Rows were chosen to be rich in hits. Some 9.2% of all compounds tested hit in one or more screens of this group. The call rests on the fitted dose curve; in most records, active means well fitted curve in the direction sought with a large enough effect; inconclusive means small, poorly fitted or top-dose-only effect, or another doubt; inactive means no such curve, though single readings can be large; an effect the other way counts as inactive or inconclusive. Potency means the concentration at half of the fitted maximal effect.

SMILES	SMN2 splice up	ELG1 DNA repair	NPC1 promoter act	FLuc modulator	ELG1 genotox	Rab9 promoter act
CC1CN(C(=O)COC(=O)c2ccccc2O)CC(C)O1 (stereo not given)	.	-7.1%	-4.5%	1.3%	3.3%	-2.0%
CC(=O)c1cccc(NC(=O)CC(c2ccc(C)cc2)N2Cc3ccccc3C2=O)c1 (stereo not given)	.	.	.	-12.1%	.	.
Cc1ccc(C(=O)CCS(=O)(=O)c2ccc(F)cc2)cc1	.	11.8%	-3.9%	0.757µM*	10.3%	4.7%
CCOc1ccc(-c2nnc(N)s2)cc1	11.2µM*	?	?	13.5µM*	11.2µM*	?
COc1cccc(NC(=O)Nc2cccs2)c1	?	?	19.0%	23.9µM*	1.9%	?
COc1cc(Cl)c(C)cc1NC(=O)COc1ccccc1[N+](=O)[O-]	14.2%	17.7%	3.16µM*	2.2%	7.7%	?
COc1ccc(C(C)=O)cc1COC(=O)c1ccc2c(c1)OCCO2	.	-8.8%	2.3%	1.2%	1.2%	0.9%
CCOc1ccc(NC(=O)CSC2=Nc3ccccc3C3=NC(CC(=O)NCc4ccccc4OC)C(=O)N23)cc1 (stereo not given)	.	.	.	-3.3%	.	.
CCCCN(CC)CCNC(=O)C1CCN(c2nnc(C)c3c(C)n(-c4ccc(C)cc4)nc23)CC1	.	.	.	2.4%	.	.
Nc1c(C(=O)c2ccccc2)oc2ccc(Br)cc12	15.8µM*	?	3.16µM*	3.01µM*	4.61µM*	3.55µM*
Cc1ccc(-c2cc3ccccc3nc2N)cc1	.	?	5.01µM*	3.01µM*	?	?
CC(=O)N1CCN(C(=O)COC(=O)CNC(=O)c2ccccc2C)CC1	.	10.5%	2.0%	8.5%	-2.1%	0.3%
Cc1cc(Cc2ccc([N+](=O)[O-])cc2)c(C)cn1	.	?	-1.4%	-0.7%	-1.4%	-0.6%
O=C(Nc1ccc(O)cc1)c1ccc(C(=O)c2ccccc2)o1	7.2%	23.1%	?	7.57µM*	8.8%	20.2%
COc1cc(C)ccc1OCCOc1c(Cl)cc(Cl)cc1Cl	.	13.8%	-1.5%	?	-0.3%	7.9%
CC(C)c1ccccc1OCC(=O)Nc1cc(S(=O)(=O)N2CCOCC2)ccc1N1CCCC1	.	?	-3.2%	-0.8%	-33.0%	-5.0%
O=[N+]([O-])c1ccc(S(=O)(=O)Nc2cccc(-c3ccc(N4CCOCC4)nn3)c2)cc1	.	?	?	3.38µM*	?	27.4%
CN1CCN(c2ccc(NC(=O)N3CCc4ccccc43)cc2)CC1	.	?	0.316µM*	0.757µM*	0.461µM*	0.112µM*
COc1ccc(C(=O)Cc2ccc3c(c2)OCO3)c(O)c1	5.62µM*	?	2.82µM*	2.69µM*	?	3.98µM*
Cc1c(NC(=O)Cc2ccc(Cl)cc2)cccc1-c1nc2cccnc2s1	.	.	.	-7.2%	.	.
Cc1cc(C)cc(NC(=O)Cn2c(SCc3cc(C)ccc3C)nc3ccncc32)c1	-3.8%	?	10.2%	-1.4%	15.5%	11.5%
O=C(O)c1cccc(NC2=Nc3cccc4cccc2c34)c1	.	?	0.447µM*	0.477µM*	7.3µM*	?
CCc1ccc(C(=O)CCC2CCCCC2=O)cc1 (stereo not given)	-4.2%	?	?	12µM*	18.4µM*	?
O=C(c1cnn(C(=O)COc2ccccc2F)c1)c1cc(F)ccc1O	.	-32.3%	9.2%	-4.5%	-9.7%	-4.2%
COc1ccc(C(=O)NCCn2cc(SCC(N)=O)c3ccccc32)cc1	.	?	11.7%	15.1µM*	3.7%	22.3%
SMILES	SMN2 splice up	ELG1 DNA repair	NPC1 promoter act	FLuc modulator	ELG1 genotox	Rab9 promoter act
O=C(O)CSSCC(=O)O	-5.0%[9.22 µM]	.	.	.	.	.
O=C(Nc1ccc2c(c1)OCO2)Nc1ccccc1F	.	?	0.447µM*	2.39µM*	0.92µM*	0.501µM*
Cc1ccccc1Cn1nnc(-c2cccc(C(=O)O)c2)n1	7.94µM*	?	0.447µM*	4.26µM*	1.64µM*	0.794µM*
Cc1cccc(NC(=O)c2ccc(F)c(S(=O)(=O)NCc3ccc4c(c3)OCO4)c2)c1	.	.	.	2.0%	.	.
O=C(Cn1cc(SCc2ccc(C(F)(F)F)cc2)c2ccccc21)N1CCCCC1	.	.	.	-14.2%	.	.
C[C@@H]1C[C@H](O)c2cc(Cl)ccc2N1	9.5%	-15.3%	-1.8%	-1.7%	1.0%	1.5%
COc1cccc(C(=O)NC(=O)Nc2cc(C)on2)c1	11.2µM*	?	?	?	?	1.58µM*
COc1ccc(N(CC(=O)NCCSCc2ccccc2C)S(=O)(=O)c2ccccc2)cc1	.	?	-4.1%	1.3%	-25.1%	-3.2%
C=CCn1c(-c2cc3c(s2)CCC(CC)C3)n[nH]c1=S (stereo not given)	26.0%	?	10.5%	30.1µM*	0.0%	28.3%
COc1ccccc1/C=N/NC(=O)c1ccc2c(c1)OCO2	.	?	11.5%	6.75µM*	8.3%	17.8%
CCOC(=O)CNc1c(-c2ccc(O)cc2)nc2ccc(Cl)cn12	38.0%	?	20.2%	15.1µM*	?	28.8%
CN(C)c1ccc(Nc2nc(-c3cccnc3)cs2)cc1	15.8µM*	?	3.55µM*	0.426µM*	1.46µM*	0.891µM*
CC(=O)c1ccc(N=Nc2ccc(C)cc2)cc1	1.26µM*	?	0.316µM*	0.953µM*	0.461µM*	0.316µM*
CO/N=C/CC(=O)c1cnc(-c2ccc(Cl)cc2)s1	25.1µM*	?	?	?	?	?
N#C/C(=C\c1cccc([N+](=O)[O-])c1)c1ccccn1	5.6%	?	0.5%	-9.9%	?	?
CCn1c(SCC(=O)Nc2nc(-c3ccc(C)cc3)cs2)nnc1-c1ccccc1	-24.3%	25.9µM*	0.2%	23.9µM*	-9.7%	-24.3%
COc1ccc(CCNC(=O)c2cc(C(=O)c3cc(Cl)ccc3O)cn(CCc3ccc(OC)cc3)c2=O)cc1	-35.9%	?	-5.9%	9.0%	-11.0%	-6.7%
CC(C)c1ccc(NC2CCCN(C(=O)CCc3cnn(C)c3)C2)cc1 (stereo not given)	.	8.2%	-3.3%	1.5%	-0.8%	-1.9%
COc1ccc2c(CC(=O)N3CCN(S(=O)(=O)c4ccc(F)cc4)CC3)coc2c1	.	2.2%	-2.6%	-0.2%	0.1%	-9.0%
